Bioassay records as filed in PubChem.
This is one part of a sample in which hits are shown more often than they occur.
RmlC RmlD mix = RmlC/RmlD inhibition, mixture screen | RmlC/RmlD coupled enzyme inhibition, 384-well mixture HTS | inhibition, % at 5.5 µM | 110,000 tested, 0.39% active; in the data active means inhibition above about 30%, passing the limit was not always enough
RT RNaseH block = blocks HIV-1 RNase H cleavage of RNA/DNA duplex. P04585. RT-RNase H RNA/DNA duplex cleavage, fluorescence. inhibition, % at 10 µM. 65,000 tested, 1.9% active. AID 565; in the data active means inhibition above about 50%
RmlCD artifact = shows fluorescent artifact in RmlC/RmlD assay, dose-response counter-screen; 360 tested, 96% active; calls only; shares compounds with RmlC RmlD mix; AID 1696; RmlC/RmlD assay fluorescence artifact counter-screen; call rule not given here;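 further: compound alone with no enzyme and no substrates present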
* marks the source's active call; other numbers are inactive results; i = inactive; · = no result given; + = active, no number.

SMILES | RmlC RmlD mix | RT RNaseH block | RmlCD artifact
COc1ccc(-c2oc3ncn4nc(Cc5ccccc5)nc4c3c2-c2ccc(OC)cc2)cc1 | 84.2 | 25.7 | ·
Cn1c(C(=O)NCC2CCCO2)cc2c(=O)n(C)c3ccccc3c21 (configuration not stated) | -3.9 | -5.2 | ·
COc1ccc(CNC(=O)C(c2ccncc2)N(C(=O)Cc2cccs2)c2ccccc2C)cc1 (configuration not stated) | -7.9 | · | ·
COc1ccc(-c2cc(C(F)(F)F)n3ncc(C(=O)NCC4CCCO4)c3n2)cc1 (configuration not stated) | 36.2* | 4.2 | +
CC1(C(=O)N2CC3(CC(c4cccc([N+](=O)[O-])c4)=NO3)C[C@H]2C(=O)NCC(N)=O)CC1 (some centres not stated) | 1.2 | · | ·
COc1ccc(N2CCN(Cc3cc(=O)oc4ccc(Cl)cc34)CC2)cc1 | 11.0 | 23.6 | ·
O=C(Nc1ccc2oc(-c3ccc4ccccc4c3)nc2c1)c1ccc2c(c1)OCCO2 | 36.4* | · | +
CN(C(=O)c1ccncc1)c1nnc(-c2ccccn2)s1 | 107.8* | -2.7 | +
Cc1cc(=O)oc2cc(OC(C)C)ccc12 | 4.0 | -17.0 | ·
CCCCNC(=O)c1c(N)n(Cc2ccc3c(c2)OCO3)c2nc3ccccc3nc12 | -101.5 | · | ·
CN(C)CCNC(=O)c1cc2c(s1)-c1ccccc1OC2 | 160.6* | · | +
Nc1nnc(-c2ccc(F)cc2)s1 | -9.8 | 16.8 | ·
CCOc1cc(/C=C2/C(=N)N3C=CSC3=NC2=O)ccc1OCCCOc1ccccc1C | 40.1* | · | +
CCCCn1c(=O)[nH]c(=O)c2c1nc(-c1ccc(-c3ccccc3Br)o1)n2CCOC | -81.7 | · | ·
Cc1cccc(-n2c(=O)c(C#N)cc3c(=O)n4ccccc4nc32)c1 | 83.2* | · | +
CC1(C)CC(C#N)(N2CCOCC2)CCO1 (configuration not stated) | 12.0 | -7.8 | ·
CCn1c(=NC(=O)CN2C(=O)CCC2=O)sc2c(OC)ccc(OC)c21 | -8.5 | -11.5 | ·
N#Cc1cc2c(nc1SCC(=O)Nc1sc3c(c1C#N)CCC3)CCCCCC2 | 43.8 | · | ·
Cc1c(Cc2ccccc2)sc(NC(=O)Cc2ccccc2)c1C(N)=O | 2.3 | · | ·
COc1cc(/C=C2/C(=N)N3C=CSC3=NC2=O)ccc1OCCCOc1ccccc1C | 12.7 | · | ·
Brc1ccc(-c2cn3cccnc3n2)cc1 | 45.3* | -10.4 | +
CCC(C)C(NS(=O)(=O)c1ccc(C)cc1)C(=O)Oc1ccc2c3c(c(=O)oc2c1)CCC3 (configuration not stated) | 16.5 | · | ·
O=C(Nc1cccc(C(F)(F)F)c1)c1cc(-c2ccc(F)cc2)on1 | -13.5 | · | ·
CSc1ccccc1NC(=O)COc1ccc(S(=O)(=O)N2CCCC2)cc1 | -8.5 | -9.1 | ·
Cc1cc(NC(=O)CSc2nc(C(C)C)nc3sc(C)c(C)c23)no1 | 3.9 | -2.4 | ·
SMILES | RmlC RmlD mix | RT RNaseH block | RmlCD artifact
COC(=O)C1=CNC=C(C(=O)OC)C1c1cccc(OC)c1 | 50.5* | -10.1 | +
CC1CCN(C(=O)CSCC(=O)Nc2nc(-c3cccs3)cs2)CC1 | -15.0 | -40.4 | ·
CC(=O)N(C)c1ccc(OCC(O)Cn2c3ccc(Cl)cc3c3cc(Cl)ccc32)cc1 (configuration not stated) | -3.9 | · | ·
Cc1ccc([N+](=O)[O-])cc1N=Cc1ccc(Br)s1 | 5.8 | · | ·
O=C(NCC1CCCO1)c1cc(-c2ccco2)nc2ccccc12 (configuration not stated) | 53.4* | 10.5 | +
CCOC(=O)c1ccc(COC(=O)c2ccc(-c3nnc(-c4ccccc4)o3)cc2)o1 | -179.9 | 9.6 | ·
N=c1c(C(=O)NCc2ccccc2)cc2c(=O)n3ccccc3nc2n1CCCN1CCOCC1 | · | -11.4 | ·
CCCC(=O)Nc1cc(-c2cn3cccnc3n2)ccc1OC | 21.4 | -6.8 | ·
O=C1CCCc2nc(N3CCc4ccccc43)ncc21 | -10.3 | 3.0 | ·
Cc1cc(C(F)F)nn1CC(=O)NCc1ccccc1F | -6.4 | · | ·
CN(C(=O)c1ccc(C#N)cc1)c1nnc(-c2ccccn2)s1 | 40.0* | · | i
Nc1cccc(-c2nc3cc(S(=O)(=O)c4ccc5oc(-c6cccc(N)c6)nc5c4)ccc3o2)c1 | 45.8* | · | +
O=C(c1ccco1)N1CCN(C(=O)c2cc(-c3ccccc3)nc3ccccc23)CC1 | 11.5 | · | ·
O=C(CCCn1c(=O)[nH]c2ccsc2c1=O)N1CCN(c2ccccn2)CC1 | 70.0* | -4.7 | i
CCn1c(SCC(=O)Nc2ccc3c(c2)OCCO3)nnc1-c1ccco1 | -14.0 | -1.1 | ·
CCC(=O)N=c1sc2c(C)cc(C)cc2n1CC(=O)OC | 1.4 | -35.4 | ·
CCCCC(=O)Nc1ccc(C(=O)NN2C(=O)c3ccccc3C2=O)cc1 | 7.5 | · | ·
N#CC1(C#N)COC23CCCCC2C1(C#N)C(=N)O3 (configuration not stated) | 106.7* | · | +
CCOC(=O)CC(=O)CSc1nc2ccc(C)cc2cc1C#N | + | -3.0 | +
O=c1c2ccccc2nnn1CSc1nnc2sc3ccccc3n12 | · | -10.8 | ·
O=C(CSc1c[nH]c2ccccc12)N1CCOCC1 | -5.5 | 8.8 | ·
COc1cccc(C2CC(=O)N3CN(c4cccc(Cl)c4C)CSC3=C2C#N)c1OC (configuration not stated) | -6.9 | 25.3 | ·
O=C(COc1ccccc1Cl)NCc1ccncc1 | 6.6 | -5.7 | ·
CCCn1c(-c2cccs2)nc2nc3ccccc3nc21 | 81.3* | · | +
O=C1CC(c2cccs2)c2cc3c(cc2N1)OCCO3 (configuration not stated) | 6.3 | -54.6 | ·
SMILES | RmlC RmlD mix | RT RNaseH block | RmlCD artifact
Nc1c(S(=O)(=O)c2cccs2)c2nc3ccccc3nc2n1CC1CCCO1 (configuration not stated) | 52.8* | -6.2 | +
O=C(CSc1n[nH]c(-c2ccncc2)n1)c1ccccc1 | 3.9 | -4.8 | ·
Cc1ccc(-c2cn3cccnc3n2)cc1NC(=O)c1ccc(Br)o1 | 69.7* | -8.2 | +
COc1ccc(-c2oc3ncn4nc(COc5ccccc5)nc4c3c2-c2ccc(OC)cc2)cc1 | 117.4* | 35.9 | +
COC(=O)CSc1nc2cc(C)ccc2cc1C#N | 5.6 | 1.8 | ·
COc1ccc(OC)c(C2CC(=O)N3CN(c4ccc(C)c(Cl)c4)CSC3=C2C#N)c1 (configuration not stated) | 7.0 | -5.5 | ·
N#Cc1c(N)nc2c(c1-c1ccncc1)CCCCC2 | -14.5 | -23.9 | ·
C=CCOC(=O)C1=C[C@H](C2CC2)[C@@H](CCCO)[C@H](OCC)O1 | -14.7 | · | ·
CCn1c(SCC(=O)Nc2oc(-c3ccccc3)c(-c3ccccc3)c2C#N)nnc1-c1ccncc1 | 5.5 | · | ·
O=c1oc2c(CN3CCCCC3)c(O)ccc2c2c1CCCC2 | 95.7* | · | +
CCOCC(=O)Nc1ccc(-c2cn3cccnc3n2)cc1 | 105.9* | -8.2 | +
CC(=O)Nc1ccc(S(=O)(=O)NCCSCc2ccc(Cl)cc2Cl)cc1 | -47.1 | · | ·
COc1cccc(-c2cc(C(F)(F)F)n3ncc(C(=O)NCC4CCCO4)c3n2)c1 (configuration not stated) | 7.8 | -21.9 | ·
COc1ccc(NC(=O)c2cc(C)on2)cc1OC | -9.1 | 0.9 | ·
COc1ccc2[nH]c3nc(SCC(=O)Nc4ccc5c(c4)OCO5)nnc3c2c1 | 5.8 | · | ·
CCN1CC(CCN2CCOCC2)C(c2ccccc2)(c2ccccc2)C1=O (configuration not stated) | -10.5 | · | ·
COC(=O)[C@H](C)NC(=O)Nc1cc(OC)ccc1OC | -8.9 | -9.3 | ·
CC(C)CC(C(=O)Oc1ccc2c3c(c(=O)oc2c1)CCC3)N1C(=O)c2ccccc2C1=O (configuration not stated) | · | · | +
Cn1c(/C=N/NC(=O)c2ccccc2)nc2ccccc21 | -7.0 | · | ·
